HP1b binding inh = blocks HP1-beta chromodomain binding to methylated histone tails | P83916 | AlphaScreen HP1-beta / biotin-H3K9me3 peptide binding | Potency, µM (series often up to 114 µM), for the others: top-dose activity change, negative = inhibition, hits mostly inhibitors | actives 0.56% (n = 390,000); note: nearly all actives have a fitted effect of over 70% in size
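HP1-beta protein (50 nM final) preincubated 30 min at room temperature with biotinylated H3(1-18)K9me3 peptide (50 nM) in PBS pH 7.4, 0.01% Tween-20, then compound added for 30 min. AlphaScreen streptavidin donor/nickel chelate acceptor beads (10 ug/mL final), 30 min dark, luminescence read.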
JMJD2A Tudor inh = blocks the human JMJD2A Tudor domain | AID 504339 | AlphaScreen JMJD2A-Tudor / H3K4me3 peptide binding | actives 4.4% (n = 390,000) | Potency, µM (series often up to 114 µM), for inactives: top-dose activity change, negative = inhibition, actives largely listed as inhibitors | O75164; note: % is set by controls: 0 for no effect and ±100 for the full control effect; nearly all actives have a fitted effect of over 50% in size
BAZ2B inh = BAZ2B (human) inhibition. AlphaScreen BAZ2B-H3K14Ac peptide displacement. Q9UIF8. actives 4.4% (n = 360,000). Potency, µM (doses to about 114 µM), without a hit: top-dose activity change, negative = inhibition, usual class: inhibitors. AID 504333; note: % is set by controls: 0 for no effect and ±100 for the full control effect; nearly all actives have a fitted effect of over 60% in size
Target sequence (Q9UIF8 whole entry, looked up): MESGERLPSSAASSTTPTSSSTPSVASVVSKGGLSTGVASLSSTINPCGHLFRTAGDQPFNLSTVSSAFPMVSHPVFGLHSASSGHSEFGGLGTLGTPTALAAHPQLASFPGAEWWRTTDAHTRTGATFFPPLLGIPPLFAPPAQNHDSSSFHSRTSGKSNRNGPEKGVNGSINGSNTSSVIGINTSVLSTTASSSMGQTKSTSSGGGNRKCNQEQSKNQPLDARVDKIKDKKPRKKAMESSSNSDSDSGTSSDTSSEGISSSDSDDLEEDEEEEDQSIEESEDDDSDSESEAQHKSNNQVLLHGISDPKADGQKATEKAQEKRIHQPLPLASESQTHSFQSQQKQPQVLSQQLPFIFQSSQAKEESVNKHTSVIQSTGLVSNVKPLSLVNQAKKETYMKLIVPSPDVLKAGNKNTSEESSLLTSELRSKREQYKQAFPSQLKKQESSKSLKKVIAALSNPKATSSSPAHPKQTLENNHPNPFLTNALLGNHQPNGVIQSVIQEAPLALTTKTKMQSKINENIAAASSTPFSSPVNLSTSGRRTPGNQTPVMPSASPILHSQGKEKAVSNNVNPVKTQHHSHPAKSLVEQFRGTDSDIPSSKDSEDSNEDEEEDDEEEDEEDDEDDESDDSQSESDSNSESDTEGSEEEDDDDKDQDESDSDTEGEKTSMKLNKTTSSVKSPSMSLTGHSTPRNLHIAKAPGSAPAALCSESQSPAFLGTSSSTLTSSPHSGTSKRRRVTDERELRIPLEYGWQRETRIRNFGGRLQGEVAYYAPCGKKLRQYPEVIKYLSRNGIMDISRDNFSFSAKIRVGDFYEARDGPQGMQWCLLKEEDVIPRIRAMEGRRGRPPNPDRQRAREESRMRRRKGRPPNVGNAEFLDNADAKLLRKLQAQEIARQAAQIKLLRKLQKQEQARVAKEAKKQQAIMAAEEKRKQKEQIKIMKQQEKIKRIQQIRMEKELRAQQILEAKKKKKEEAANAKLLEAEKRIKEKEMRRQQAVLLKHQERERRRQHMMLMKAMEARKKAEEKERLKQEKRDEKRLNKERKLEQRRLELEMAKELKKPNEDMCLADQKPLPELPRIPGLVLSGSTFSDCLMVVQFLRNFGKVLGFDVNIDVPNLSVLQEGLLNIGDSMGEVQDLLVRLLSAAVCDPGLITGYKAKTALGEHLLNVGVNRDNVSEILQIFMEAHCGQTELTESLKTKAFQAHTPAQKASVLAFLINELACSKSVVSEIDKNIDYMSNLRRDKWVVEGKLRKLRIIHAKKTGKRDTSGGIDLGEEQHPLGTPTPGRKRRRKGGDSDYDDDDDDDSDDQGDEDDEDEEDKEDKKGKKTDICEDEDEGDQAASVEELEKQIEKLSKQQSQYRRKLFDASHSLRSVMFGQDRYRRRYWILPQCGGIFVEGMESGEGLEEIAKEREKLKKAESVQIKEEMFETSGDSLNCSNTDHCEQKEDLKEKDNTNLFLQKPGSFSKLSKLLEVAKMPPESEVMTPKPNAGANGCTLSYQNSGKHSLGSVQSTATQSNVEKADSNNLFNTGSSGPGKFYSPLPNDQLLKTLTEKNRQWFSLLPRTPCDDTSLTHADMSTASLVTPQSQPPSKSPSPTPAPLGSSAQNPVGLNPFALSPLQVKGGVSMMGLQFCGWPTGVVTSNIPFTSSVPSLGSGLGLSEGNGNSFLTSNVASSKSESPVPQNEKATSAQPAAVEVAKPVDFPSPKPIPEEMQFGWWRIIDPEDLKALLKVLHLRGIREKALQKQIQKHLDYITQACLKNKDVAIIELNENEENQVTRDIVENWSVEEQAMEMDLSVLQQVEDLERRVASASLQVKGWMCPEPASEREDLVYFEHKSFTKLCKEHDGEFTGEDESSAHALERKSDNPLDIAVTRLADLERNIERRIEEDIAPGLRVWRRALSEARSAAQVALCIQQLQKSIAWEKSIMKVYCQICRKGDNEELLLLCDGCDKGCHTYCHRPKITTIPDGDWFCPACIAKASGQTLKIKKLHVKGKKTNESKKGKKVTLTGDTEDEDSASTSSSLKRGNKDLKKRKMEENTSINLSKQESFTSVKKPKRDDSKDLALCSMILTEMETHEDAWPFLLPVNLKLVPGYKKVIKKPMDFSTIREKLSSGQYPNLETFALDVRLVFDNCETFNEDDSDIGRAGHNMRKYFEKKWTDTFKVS
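Inhibition is scored as reduced AlphaScreen emission. The BAZ2B/b-H3(5-23)K14Ac complex (50 nM each) in PBS pH 7.4, 0.01% Tween-20 meets compound (up to 110 uM) for 30 min at RT before bead addition.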
PLK1 PBD block = blocks phosphopeptide binding to human PLK1 polo-box domain; P53350; Plk1 PBD binding of FITC phosphopeptide, fluorescence polarization; Potency, µM, for the others: max response, negative = inhibition, actives largely listed as inhibitors; actives 2.8% (n = 360,000); AID 720504; note: series mostly up to about 57 µM; % is set by controls: 0 for no effect and ±100 for the full control effect; nearly all actives have a fitted effect of over 65% in size
Sfp PPTase inh = blocks B. subtilis Sfp PPTase activity; Q9F4F7; Biochemical Sfp PPTase activity, qHTS; Potency, µM, for the others: largest response in the series, negative = inhibition, actives largely listed as inhibitors; actives 3.5% (n = 310,000);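 note: the enzyme is Sfp with the accession as filed and its product quenches rhodamine fluorescence; 0% = enzyme reaction without inhibitor and -100% = no enzyme wells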
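Step 1, compound plus 15 nM Sfp-PPTase, 15 min, room temperature. Step 2, add rhodamine-CoA (5 uM) and BHQ-2-YbbR (12.5 uM). Step 3, read 525/598 nm fluorescence at 0 and 30 min.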
G9a inh = G9a (human) methyltransferase inhibition | Q96KQ7 | G9a H3K9 monomethylation, AlphaScreen, 2 h | Potency, µM (titrated, usually from 102 µM), without a hit: top-dose activity, negative = inhibition, most hits filed as inhibitors | actives 8.8% (n = 350,000) | AID 504332; note: % is set by controls: 0 for no effect and ±100 for the full control effect; nearly all actives have a fitted effect of over 75% in size
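Compounds were preincubated with 20 nM G9a for 15 min, after which biotinylated H3K9 peptide (500 nM) and SAM (20 uM) started a 2 h room-temperature reaction. Monomethylated product was quantified by antibody-based AlphaScreen chemiluminescence.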
The depositor's hits bear a star; ? = inconclusive; . = not tested or not shown; [ ] = another dose, or the depositor's remark. The list is not random: actives were taken first. Their share in the collection is about 12%. Calls come from the whole dose curve; as a rule, active = well fitted curve in the direction sought with a large enough effect; inconclusive = small, poorly fitted or top-dose-only effect, or another doubt; inactive = no such curve, though single readings can be large; an effect the other way counts as inactive or inconclusive. Potency is the fitted concentration of half-maximal effect.

SMILES | HP1b binding inh | JMJD2A Tudor inh | BAZ2B inh | PLK1 PBD block | Sfp PPTase inh | G9a inh
CC(C)OP(=O)(c1ccc(N(C)C)cc1)C(O)c1ccc(N(C)C)cc1 (stereo unspecified) | 11% | 4.5µM* | -12% | -3% | 10% | 16%[0.501 µM]
CCOc1ccc(NC(=O)N2CCN(C(=O)c3ccco3)CC2)cc1 | 6% | -15% | -16% | -14% | 12% | 55%
O=S1(=O)c2ccccc2N=NN1Cc1ccc(Cl)c(Cl)c1 | . | . | 79µM* | . | 56µM* | 2.8µM*
COc1ccc(OCc2cc(C(=O)N(C)CC3CCCCO3)no2)c(Cl)c1 (stereo unspecified) | 21% | -5% | 6% | -7% | 6% | .
Cc1ccc(-c2nnn(CC(=O)N(c3cccc(F)c3)C(C(=O)NC(C)(C)C)c3ccco3)n2)o1 (stereo unspecified) | 27% | -13% | -27% | -5% | -17% | 50µM*
COc1cccc(/C=C2\C(=O)N(c3cccc(C)c3)C(=O)c3ccccc32)c1 | -14% | -31% | ? | 2.7µM* | -15% | 18µM*
CCc1ccccc1NC(=O)COc1ccc(C(=S)N2CCCC2)cc1 | -7% | 71µM* | -21% | ? | ? | -35%
O=C(COC(=O)Cc1ccsc1)Nc1ccc(Cl)cn1 | 24% | 1% | 33% | 2% | . | -13%[2.33 µM]
CCOC(=O)C1CCN(Cc2cc(C(C)(C)C)c(O)c(C(C)(C)C)c2)CC1 | 41% | -29% | -25% | ? | ? | 56µM*
COc1ccc(/C=C/C(=O)Nc2sc(Cc3ccccc3)c(C)c2C(N)=O)cc1 | 26% | -26% | -1% | 1% | 4% | -21%[59 µM]
CCC(=O)c1ccc2c(c1)N(CCCN1CCN(CCO)CC1)c1ccccc1S2 | . | . | . | . | 79µM* | ?
CCOC(=O)N1CCC2(CC1)C(C#N)=C(N)Oc1c2c(C)nn1-c1cccc(Cl)c1 | -11% | ? | 50µM* | ? | 3% | ?
COC(CN(C)C(=O)C1CCC(CNS(=O)(=O)c2ccc(C)cc2)CC1)OC (stereo unspecified) | 30% | -32% | -5% | 21µM* | 7% | -1%[0.501 µM]
COc1ccccc1NC(=O)/C=C/c1ccc2c(c1)OCO2 | 25% | -18% | -13% | 1% | 1% | 15%[59 µM]
CCn1c(CCCOc2ccc(Cl)cc2Cl)nnc1SCC(=O)Nc1cc(F)ccc1C | 21% | -23% | 2% | 5% | 15% | 12%[59 µM]
CCOc1cc(/C=C2\SC(=O)N(CC(=O)Nc3ccccc3F)C2=O)cc([N+](=O)[O-])c1O | 35µM* | -20%[11.4 µM] | 40µM* | 24µM* | -16% | 16µM*
O=C(NCc1ccc2[nH]c3c(c2c1)CCCC3)N1CCOCC1 | . | . | -1% | . | -18% | ?
CCC(Oc1ccc2c(c1)C(=O)CC(C)(C)O2)C(=O)NCCN1CCCCCC1 (stereo unspecified) | ? | 45µM* | ? | -21% | ? | 13µM*
Fc1ccc(-c2nnc3sc(C4COc5ccccc5O4)nn23)cc1 (stereo unspecified) | 6% | -15% | -5% | -8% | -8% | -38%
CCCCn1c(SCC(=O)N2CCCC2)nnc1-c1ccccc1 | 27% | 8% | -3% | -7% | 12% | 3%
CCCc1c(OCC(O)COc2ccc3c(=O)cc(C(=O)O)oc3c2CCC)ccc(C(C)=O)c1O (stereo unspecified) | . | . | . | . | -7% | 3%[59 µM]
CN1CCc2c(sc3c2C(=O)NC(c2ccc4c(c2)OCO4)N3)C1 (stereo unspecified) | 8% | -14% | -26% | -4% | ? | 0%[12.7 µM]
Cc1ccc(CNC(=O)CCn2cc(-c3ccc(F)cc3)nc2-c2ccncc2)cc1 | 12% | -29% | -13% | 1% | . | -4%[2.33 µM]
COc1cccc(C(=O)Nc2ccc3nc(SCc4ccc(C)cc4)sc3c2)c1 | 81% | 3% | -16% | . | . | 5%[59 µM]
CCNc1cc(N2CCN(C3CCCCC3)CC2)c2noc3c2c1C(=O)c1ccccc1-3 | ? | 50µM* | 35µM* | . | . | ?
SMILES | HP1b binding inh | JMJD2A Tudor inh | BAZ2B inh | PLK1 PBD block | Sfp PPTase inh | G9a inh
COc1cccc(CNC(=O)CCCCCn2c(=O)[nH]c3cc(OC)c(OC)cc3c2=O)c1 | 29% | -20% | 4% | . | . | -1%[59 µM]
CC1=C(C(=O)Nc2cccc(Cl)c2C)C2(CCCCCC2)OC1=O | 24% | -9% | -10% | . | . | 1%[59 µM]
CCOc1ccc(NC(=O)Cc2ccc(-n3c(C)nc4cccnc43)cc2)cc1 | 33% | 7% | -19% | . | . | -1%[59 µM]
CCOc1cc(C2C(C(=O)OC)=C(C)NC3=C2C(=O)c2ccccc23)cc(Cl)c1O (stereo unspecified) | -12% | -24% | ? | . | . | ?
Cc1nc(C)c(C(=O)C2=C(O)C(=O)N(CCN(C)C)C2c2ccco2)s1 (stereo unspecified) | 24% | -12% | -3% | -9% | 1% | .
COc1ccccc1-c1cncnc1Nc1ccccc1 | . | . | . | . | -1% | 2%[0.501 µM]
O=C(Nc1ccc(Nc2ccccc2)cc1)c1cc([N+](=O)[O-])ccc1Cl | 19% | ? | 40µM* | -9% | 14% | -23%
O=C1CC(c2ccco2)CC(O)=C1C=Nc1cc(Cl)ccc1O (stereo unspecified) | ? | 79µM* | 45µM* | -24% | -24% | ?
CCOC(=O)c1sc(NC(=O)c2cc(-c3ccc(C)cc3)nc3ccccc23)c(C#N)c1C | ? | 79µM* | 0% | 2.7µM* | 20µM* | 5.6µM*
CCCC(=Nc1ccccc1OC)C1=C(O)CC(c2ccccc2)CC1=O (stereo unspecified) | 22% | -6% | -38% | 6% | -7% | ?
Cc1ccc(C)c(OCCN2CCOCC2)c1 | 37% | 10% | -16% | 6% | 7% | ?
COC(=O)CCCc1nc2ccccc2s1 | -6% | 8%[11.4 µM] | -3% | ? | 20% | 63%[59 µM]
Cc1ccc(S(=O)(=O)N(C)CC(=O)Nc2ccccc2N2CCCC2)cc1 | 11% | -25% | ? | 6% | . | -2%[12.7 µM]
CCOC(=O)c1[nH]c(Cc2[nH]c(C(=O)OCC)c(C)c2CCC(=O)OC)c(CCC(=O)OC)c1C | -26% | 40µM* | ? | -6% | 56µM* | 40µM*
NC(=O)c1ccccc1NC(=O)CCCN1C(=O)CCC1=O | 19% | 11% | 8% | -9% | 6% | 45µM*
O=C(Nc1ccc(F)cc1F)c1cc(-c2ccco2)nc2ccccc12 | 17% | -12% | 4% | ? | 32µM* | 45µM*
N#Cc1ccc(CN2CCC3(CC2)CCN(C(=O)c2cc(C(F)(F)F)cc(C(F)(F)F)c2)CC3)cc1 | . | . | . | . | 7% | -9%[12.7 µM]
Cc1ccc(-n2ncc(C(=O)NCCCN3CCN(c4cccc(Cl)c4)CC3)c2-n2cccc2)cc1 | -15% | ? | ? | . | . | ?
COc1ccc(C(=O)CSc2nnc(COc3ccc(C#N)cc3)n2-c2ccccc2)cc1 | 25% | 8% | 2% | 7% | -8% | -11%[59 µM]
CCOC(=O)N1CCN(C(=O)/C(=C/c2ccc(N(C)C)cc2)NC(=O)c2ccccc2)CC1 | 19% | -13% | -27% | 3% | . | -16%[12.7 µM]

Screening results deposited in PubChem BioAssay by National Center for Advancing Translational Sciences (NCATS).
